Assay results: PubChem BioAssay AID1662 (Broad Institute, 2009)
Among all 300,000 compounds or so, about 4,000 (1.3%) were called active. For the sample, actives were picked, then their nearest neighbours and some compounds at random. Unmarked numbers belong to inactive results.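 The calls were made as follows: active = mean replicate score, as percent of positive control median, at least 50; inconclusive = mean below 50 but one replicate at or above 50; inactive = mean and every replicate below 50.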

experiment: kanamycin survival loss of SKKanGAS strain – BacTiter-Glo luminescence, streptokinase expression inhibitor project, primary screen (AID 1662);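 also: strain carries kanamycin resistance gene driven by streptokinase promoter and grows in 40 µg/ml kanamycin; loss of luminescence reflects streptokinase promoter inhibition or plain growth inhibition; 0% = median of DMSO wells and 100% = positive control at its reference dose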; settings: S. pyogenes SKKanGAS, kanamycin growth, 6 h, at 7.5 µM, stronger effect = higher value

| SMILES | inhibition |
| --- | --- |
| Clc1nc(NC2CCCC2)nc(N2CCOCC2)n1 | 3.5% |
| CCCCn1c(SCC(=O)NCC2CCCO2)nc2ccc(N3CCOCC3)cc2c1=O (configuration not stated) | 2.53% |
| COc1cc(NS(=O)(=O)c2ccc(NC(=S)NC(=O)c3ccc(Br)cc3)cc2)ncn1 | 16.4% |
| O=C(Cn1cnc2ccccc21)Nc1ccccc1-c1ccccc1 | 0.579% |
| C=C(C)COc1ccc(-c2n[nH]c(C)c2-c2ccccc2OC)c(O)c1 | 10.6% |
| O=c1c(-c2ccccc2)coc2cc(O)ccc12 | 0.922% |
| COc1ccc(CCNC(=O)CCCCCNC(=O)N2CCn3c2nc2ccccc23)cc1OC | 3.33% |
| COc1ccc(C(=NN)c2ccc(OC)cc2)cc1 | -9.25% |
| Cc1cccc(OC(=O)c2sc3ncn(C)c(=O)c3c2C)c1 | 82.2% (active) |
| O=C(Nc1nnc(C2=COCCO2)o1)c1ccc([N+](=O)[O-])s1 | 63.4% (active) |
| FC(F)(F)c1cc(-c2ccco2)nc(NCc2ccc(Cl)cc2)n1 | 65.4% (active) |
| Cc1ccccc1C(=O)OC1OC(=O)C(Cl)=C1Nc1ccccc1 (configuration not stated) | 3.76% |
| O=C(Nc1ccccc1Cl)NC1(C(=O)N2CCOCC2)CCCCC1 | -13% |
| COc1cc(NC(=O)c2cccs2)ccc1NC(=O)c1ccccc1Cl | 3.93% |
| COc1cc(C(=O)OC(C)C(=O)NCC2CCCCC2)cc(NC(=O)c2ccco2)c1OC (configuration not stated) | -4.57% |
| COc1ccc(C2/C(=C(/O)c3ccc4c(c3)CC(C)O4)C(=O)C(=O)N2Cc2ccncc2)cc1 (configuration not stated) | 1.18% |
| Cc1nc2cc(C(F)(F)F)ccc2n1CCNc1nc(-c2cc(Cl)c(N)c(Cl)c2)cs1 | 34.8% |
| O=c1[nH]oc(O)c1-c1ncc(C(F)(F)F)cc1Cl | -8.5% |
| CCOc1cc(N2CCOCC2)c(OCC)cc1NC(=O)c1ccc(C)s1 | -3.59% |
| CC(C)c1ccc2c(c1)c(SC(C)(C)C)c(CC(C)(C)C(=O)O)n2Cc1ccc(Cl)cc1 | 109% (active) |
| NC1=NC(=O)C(Cc2cccc(Cl)c2Cl)S1 (configuration not stated) | -7.45% |
| COc1ccccc1N1CCN(c2ncnc3sc(C)c(-c4ccccc4)c23)CC1 | 35.4% |
| O=C(Nc1ccc2oc(-c3ccccc3F)nc2c1)c1ccco1 | -5.59% |

| SMILES | inhibition |
| --- | --- |
| CCOC(=O)c1nnn(CC(=O)Nc2cccc(F)c2)c1C(=O)OCC | -0.0535% |
| Cc1cc(Cl)c2oc(C(=O)N3CCC(O)(c4ccccc4)CC3)c(C)c2c1 | 64.2% (active) |
| CCOc1ccc(C(=O)Nc2cc(Cl)ccc2-n2cncn2)cc1OC | -2.54% |
| Cn1nc(-c2ccccc2)c(CSc2cccc(Cl)c2)c1Cl | 61.6% (active) |
| CC(C)(C)NC(=O)C(=O)NN=C1CCCCCCC1 | -3.09% |
| COc1cccc2sc(Nc3nc(C)c(C(C)=O)s3)nc12 | 53.7% (active) |
| CC1CCN(C(NC(=O)c2ccco2)C(=O)c2ccccc2)CC1 (configuration not stated) | -2.13% |
| Cc1ccc(C(=O)Nc2nnc(C3=COCCO3)o2)cc1C | 85.9% (active) |
| CCCn1c(=N)n(CC(=O)c2ccc(Cl)c(Cl)c2)c2ccccc21 | 2.77% |
| Cc1scc(C(=O)NNC(=S)NCC(C)C)c1C | -0.356% |
| Cc1onc(-c2ccccc2)c1C(=O)NNC(=S)NC(=O)c1ccc(F)cc1 | 7.91% |
| FC(F)(F)c1cccc(-c2cc3ccccc3nc2N2CCCC2)c1 | 51.7% (active) |
| CCc1nnc(NC(=O)c2cccc(S(=O)(=O)N(C)c3ccc(OC)cc3)c2)s1 | 4.1% |
| COc1ccc(C(CNC(=O)c2cc3c(s2)CCCC3)N2CCOCC2)cc1 (configuration not stated) | -4.29% |
| CC1Cc2ccccc2N1S(=O)(=O)c1ccc(Cl)nc1 (configuration not stated) | -1.93% |
| O=C(O)CCN(Cc1ccccc1)S(=O)(=O)c1c(Cl)cccc1Cl | 8.43% |
| Cc1ccc(NC2=C(Cl)C(=O)OC2OC(=O)c2ccccc2C)cc1 (configuration not stated) | 66% (active) |
| C=CCn1c(SCC(=O)NCC2CCCO2)nc2sc(C)c(C)c2c1=O (configuration not stated) | -1.04% |
| Cc1cccc(NC(=S)Nc2ccc3cn[nH]c3c2)c1 | 2.46% |
| Cc1nc2ccc(S(=O)(=O)N(C)CC(=O)NC(C)c3ccccc3)cc2s1 (configuration not stated) | -15% |
| CCOC(=O)C1CCN(C(=O)COC(=O)C2CCN(S(=O)(=O)c3ccc4c(c3)OCCO4)CC2)CC1 | 19.6% |
| Cc1nn(C)c(C)c1S(=O)(=O)N1CCC(CO)(Cc2ccc(Cl)cc2)CC1 | -2.57% |
| N#Cc1ccc(OCc2nnc(-c3ccc([N+](=O)[O-])cc3)o2)cc1 | 4.26% |

| SMILES | inhibition |
| --- | --- |
| CCOC(=O)C1(CCOc2ccccc2)CCN(Cc2cc(OC)cc(OC)c2)CC1 | -5.86% |
| O=C(NC1CCCCC1)c1cc([N+](=O)[O-])ccc1N1CCOCC1 | 3.56% |
| Cc1ccc(Cl)cc1N1CCN(C(=O)c2cccc3c(=O)c(C)c(-c4ccccc4)oc23)CC1 | 52.6% (active) |
| Cc1ccc2c(C)c(C(=O)N3CCN(c4ccncc4)CC3)oc2c1C | 4.31% |
| O=C(OCc1ccc(Br)cc1)c1cccc(-c2nnc(-c3ccccc3)o2)c1 | 7.23% |
| O=C(Nc1ccc2nc3n(c(=O)c2c1)CCCCC3)c1ccccc1Cl | -2.99% |
| Cc1cccc(C(=O)NC(=S)N(C)C2CCCCC2)c1 | 55.3% (active) |
| CCCc1cc(=O)[nH]c2nnc(SCC(=O)Nc3nnc(SCC)s3)n12 | 15.3% |
| Clc1c(OCCCn2ccnc2)ccc2ccccc12 | 5.1% |
| COc1cc2cc(C(=O)N/N=C/c3cccc(OC)c3OC)[nH]c2cc1OC | 2.92% |
| CC(C)CN(Cc1c(O)ccc2c(=O)c(-c3ccccc3)coc12)CC(C)C | 0.595% |
| O=C(N/N=C/c1cc(Cl)cc([N+](=O)[O-])c1O)C(O)(c1ccccc1)c1ccccc1 | 94.7% (active) |
| COc1ccccc1-c1nnc(NC(=O)c2ccc3ncsc3c2)o1 | 20% |
| COc1cc(C2C(C(=O)c3ccco3)=C(O)C(=O)N2c2cc(C)on2)ccc1OCc1ccccc1 (configuration not stated) | 2.64% |
| CC1(C)C=C2[C@H]3CC[C@@H]4[C@@]5(C)CCC(=O)C(C)(C)[C@@H]5CC[C@@]4(C)[C@]3(C)CC[C@@]2(C(=O)O)CC1 | 96.7% (active) |
| COCCSc1nnc(NC(=O)CCS(=O)(=O)Cc2ccccc2)s1 | -1.08% |
| O=C(NCc1ccccc1)C(c1ccco1)N(C(=O)c1csnn1)c1ccccc1F (configuration not stated) | 1.53% |
| O=C(NCCOc1ccccc1F)Nc1ccc(Br)cc1 | -7.4% |
| C[C@H](NC(=O)c1nc[nH]c1C(=O)N[C@@H](C)C(=O)OC(C)(C)C)C(=O)OC(C)(C)C | 1.23% |
| COC(=O)c1ccc(Oc2nc(Nc3ccc(F)cc3)nc(N3CCCC3)n2)cc1 | 18.8% |
| COc1ccc2nc(NC(=O)c3ccc(Br)s3)sc2c1 | 38.2% |
| Cc1nc2nc(C)c(NS(=O)(=O)c3ccc(C(C)(C)C)cc3)c(=O)n2[nH]1 | 19.7% |
| Cc1cc(N2C(=O)C(O)=C(C(=O)c3ccc(C)o3)C2c2ccc(OCc3ccccc3)cc2)no1 (configuration not stated) | 106% (active) |

| SMILES | inhibition |
| --- | --- |
| CCOC(=O)c1[nH]cnc1C(=O)Nc1ccccc1C | 10.7% |
| CCn1c(SCC(=O)NC2CC2)nnc1-c1ccccn1 | 0.558% |
| Cc1ccc(C2(c3ccc(C)cc3)NC(=O)N(Cc3c(C)noc3C)C2=O)cc1 | 4.44% |
| CC(C)(C)c1cc(C(=O)N/N=C/c2ccc([N+](=O)[O-])s2)n[nH]1 | 51.8% (active) |
| O=C(O)c1ccccc1CSc1nc2ccccc2s1 | 38.1% |
| O=C(CNC(=O)c1ccc(Br)o1)Nc1ccccc1 | -5.14% |
| COC(=O)c1cc(-c2cccs2)nc2ccccc12 | -7.36% |
| COc1cc2ccccc2cc1C(=O)N(CCN(C)C)c1nc2c(F)cccc2s1 | 0.17% |
| O=C(/C=C/c1ccco1)Nc1cccc(-c2nc3ccccc3[nH]2)c1 | 16.2% |
| CC(=O)O[C@H]1CC[C@@]2(C)[C@@H](CC[C@@H]3[C@@H]2CC[C@]2(C)[C@@H](C(C)(C)O)C[C@@H]32)C1 | 29% |
| COc1cc(/C=N\Nc2nc(-c3cccs3)c(NC(C)=O)s2)ccc1O | 1.83% |
| Cn1ccc(NC(=O)Nc2ccc(Cl)cc2)n1 | -3.73% |
| CCOc1ccc(C(=O)Nc2c3c(nn2-c2ccccc2)CS(=O)(=O)C3)cc1 | 1.84% |
| COc1ccccc1CCNC(=O)c1c(C)nn(CC(C)C)c1Cl | -0.777% |
| Cc1ccccc1C(=O)Nc1ccccc1Sc1ccccc1 | 25.4% |
| Cc1ccsc1CNn1cnnc1SCc1ccccc1F | -0.394% |
| CCOc1[nH]n(-c2ccc(Cl)cc2)c(=O)c1C=Nc1ccc(O)cc1 | 2.84% |
| Cc1ccc(NC(=S)NC(=O)c2ccc(-c3ccccc3)cc2)cc1 | 9.46% |
| Cc1ccc(C)c(NC(=S)NNC(=S)Nc2ccc(C(C)C)cc2)c1 | 51.2% (active) |
| O=C(CCNC(=O)c1ccc(Br)cc1)NCCCc1ccccc1 | -14.7% |
| N#CCSc1nc2ccc(N3CCOCC3)cc2c(=O)n1CCc1ccccc1 | 71.7% (active) |
| COC(=O)c1ccc(C(=O)OC)c(NC(=S)N2CCN(c3cc(Cl)ccc3C)CC2)c1 | 14.5% |
| O=C(COC(=O)CSc1nnc(-c2ccc(Cl)cc2)o1)Nc1cc(Cl)cc(Cl)c1 | 3.37% |
